Laboratory results from the supplement of paper PMC8728848.
The entries come from a sample that favours the strongest signals as a whole.

What was measured:
Assay in all cases: glycan array binding signal (z-score within array); higher = stronger binding
Details in all cases: glycan notation: IUPAC condensed, linker removed
Gal6S(b1-4)GlcNAc = molecular target: Gal6S(b1-4)GlcNAc
Method in brief: (§1)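 The binding signal is a Z-score computed within each array. Data were drawn from 3228 arrays in the Consortium for Functional Glycomics database, restricted to those with a known protein sequence. Scores were averaged over arrays of the same protein sequence at different concentrations or buffers, and over linkers, and negative values can be taken as non-binding.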

GalNAc(b1-4)GlcNAc = molecular target: GalNAc(b1-4)GlcNAc
Method in brief: as §1

[1] = molecular target: GalNAc(b1-4)GlcNAc(b1-2)Man
Method in brief: as §1

[2] = molecular target: Glc(a1-6)Glc(a1-6)Glc(a1-6)Glc
Method in brief: as §1

GlcA(b1-3)GlcNAc = molecular target: GlcA(b1-3)GlcNAc
Method in brief: as §1

[3] = molecular target: GlcNAc(b1-2)[GlcNAc(b1-4)]Man(a1-3)[GlcNAc(b1-4)][GlcNAc(b1-2)Man(a1-6)]Man(b1-4)GlcNAc(b1-4)GlcNAc
Method in brief: as §1

[4] = molecular target: GlcNAc(b1-2)[GlcNAc(b1-4)]Man(a1-3)[GlcNAc(b1-4)][GlcNAc(b1-2)[GlcNAc(b1-6)]Man(a1-6)]Man(b1-4)GlcNAc(b1-4)GlcNAc
Method in brief: as §1

[5] = molecular target: Kdn(a2-3)Gal(b1-4)[Fuc(a1-3)]GlcNAc
Method in brief: as §1

[6] = molecular target: Man(a1-2)Man(a1-2)Man(a1-3)Man
Method in brief: as §1

[7] = molecular target: Neu5Ac(a2-3)Gal(b1-3)[Fuc(a1-4)]GlcNAc(b1-3)Gal(b1-4)[Fuc(a1-3)]GlcNAc
Method in brief: as §1

[8] = molecular target: Neu5Ac(a2-3)Gal(b1-4)GlcNAc(b1-3)GalNAc
Method in brief: as §1

[9] = molecular target: Neu5Ac(a2-3)Gal(b1-4)[Fuc(a1-3)]GlcNAc(b1-6)[Gal(b1-3)]GalNAc
Method in brief: as §1

[10] = molecular target: Neu5Ac(a2-3)Gal6S(b1-4)GlcNAc
Method in brief: as §1

[11] = molecular target: Neu5Ac(a2-6)Gal(b1-4)GlcNAc
Method in brief: as §1

[12] = molecular target: Neu5Ac(a2-6)Gal(b1-4)GlcNAc(b1-3)Gal(b1-4)GlcNAc(b1-3)Gal(b1-4)GlcNAc(b1-2)Man(a1-3)[Neu5Ac(a2-6)Gal(b1-4)GlcNAc(b1-3)Gal(b1-4)GlcNAc(b1-3)Gal(b1-4)GlcNAc(b1-2)Man(a1-6)]GalNAc
Method in brief: as §1

[13] = molecular target: Neu5Ac(a2-6)Gal(b1-4)GlcNAc(b1-3)Gal(b1-4)GlcNAc(b1-3)[Neu5Ac(a2-6)Gal(b1-4)GlcNAc(b1-3)Gal(b1-4)GlcNAc(b1-6)]GalNAc
Method in brief: as §1

[14] = molecular target: Neu5Gc(a2-3)Gal(b1-3)GlcNAc
Method in brief: as §1

B1: CFEM-SCL (Saccharomyces cerevisiae), O13547 (protein)
chain: MRATTLLSSVVSLALLSKEVLATPPACLLACVAQVGKSSSTCDSLNQVTCYCEHENSAVKKCLDSICPNNDADAAYSAFKSSCSEQNASLGD
Gal6S(b1-4)GlcNAc
  glycan array binding signal (z-score): -0.027
GalNAc(b1-4)GlcNAc
  glycan array binding signal (z-score): 0.047
[1]
  glycan array binding signal (z-score): -0.281
[2]
  glycan array binding signal (z-score): -0.331
GlcA(b1-3)GlcNAc
  glycan array binding signal (z-score): -0.277
[3]
  glycan array binding signal (z-score): -0.326
[4]
  glycan array binding signal (z-score): -0.303
[5]
  glycan array binding signal (z-score): -0.086
[6]
  glycan array binding signal (z-score): 0.113
[7]
  glycan array binding signal (z-score): -0.234
[8]
  glycan array binding signal (z-score): -0.277
[9]
  glycan array binding signal (z-score): 0.813
[10]
  glycan array binding signal (z-score): -0.311
[11]
  glycan array binding signal (z-score): -0.282
[12]
  glycan array binding signal (z-score): 1.21
[13]
  glycan array binding signal (z-score): -0.146
[14]
  glycan array binding signal (z-score): -0.298
